Compound activity deposited in PubChem BioAssay by National Center for Advancing Translational Sciences (NCATS).
Tau fibril FP = qHTS for Inhibitors of Tau Fibril Formation, Fluorescence Polarization; Microtubule-associated protein tau (Homo sapiens), P10636; 280,000 compounds, 0.39% hits; Potency, µM (series often up to 57.7 µM), for the others: top-dose activity, negative = inhibition, most hits filed as inhibitors; K18 P301L tau heparin fibrillization, Alexa594 FP, 6 h; AID 1468, 2008; also: nearly all actives have a fitted effect of over 55% in size
Target sequence (P10636 561-689 P618L limits assumed): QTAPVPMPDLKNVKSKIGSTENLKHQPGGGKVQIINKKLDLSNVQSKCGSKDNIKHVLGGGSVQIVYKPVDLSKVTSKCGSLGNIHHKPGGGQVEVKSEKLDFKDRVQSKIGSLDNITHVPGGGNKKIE
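Recombinant K18 P301L […], labeled with Alexa 594 at 0.24 uM over 15 uM unlabeled; heparin inducer 20 uM final; 37 C, 6 hr; FP endpoint.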
JMJD2E inh = qHTS Assay for Inhibitors of Human Jumonji Domain Containing 2E (JMJD2E). Lysine-specific demethylase 4E (Homo sapiens), B2RXH2. JMJD2E catalytic domain, FDH-coupled NADH fluorescence (FDH is formaldehyde dehydrogenase). Potency, µM (top dose mostly 57.1 µM), without a hit: top-dose activity change, negative = inhibition, actives largely listed as inhibitors. 230,000 compounds, 1.6% hits. AID 2147, 2009; active = well fitted inhibition curve with a large enough effect, not every such curve was filed as active; inconclusive = small, poorly fitted or top-dose-only effect, or another doubt; inactive = no such curve, though single readings can be large or run the other way;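 also: 0% = wells with enzyme and -100% = buffer wells without enzyme; nearly all actives have a fitted effect of over 50% in size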
GoLoco inh red = qHTS Assay for Inhibitors of RGS12 GoLoco Motif Activity (Red Fluorophore); Guanine nucleotide-binding protein G(i) subunit alpha-1 (Homo sapiens), P63096; Gai1:RGS12 GoLoco peptide FP, rhodamine, 10 min; Potency, µM (doses to about 61.6 µM), without a hit: at the highest dose activity, negative = inhibition, most hits filed as inhibitors; 230,000 compounds, 0.44% hits; active = well fitted inhibition curve with a large enough effect, not every such curve was filed as active; inactive = no such curve, though single readings can be large or run the other way; also: nearly all actives have a fitted effect of over 30% in size
Target sequence (P63096 whole entry, looked up): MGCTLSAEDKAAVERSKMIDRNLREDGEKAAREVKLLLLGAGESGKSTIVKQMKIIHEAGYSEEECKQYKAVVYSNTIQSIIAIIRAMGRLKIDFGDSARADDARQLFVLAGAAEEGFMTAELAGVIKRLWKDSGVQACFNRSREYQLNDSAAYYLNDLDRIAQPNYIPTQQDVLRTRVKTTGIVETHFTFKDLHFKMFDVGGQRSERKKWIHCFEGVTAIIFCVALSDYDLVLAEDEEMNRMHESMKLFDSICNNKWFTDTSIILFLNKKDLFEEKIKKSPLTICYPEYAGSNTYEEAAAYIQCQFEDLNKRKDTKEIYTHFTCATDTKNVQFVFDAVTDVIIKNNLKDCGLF
Tau fluor counter = Counterscreen qHTS for Inhibitors of Tau Fibril Formation, Fluorescence Polarization; tau K18 P301L Alexa594 fluorescence, heparin fibrillization; Potency, µM (highest dose often 57.7 µM), for inactives: top-dose activity change, negative = decrease; 280,000 compounds, 0.93% hits; AID 1463, 2008; also: nearly all actives have a fitted effect of over 55% in size
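Human tau K18 P301L (15 uM unlabeled, 0.24 uM Alexa 594-labeled) in 100 mM sodium acetate pH 7 with 20 uM heparin, 6 hr at 37 C. ThT 30 uM added, 1 hr ambient; Alexa 594 FP and total fluorescence read at 555/632 nm.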
Tau fibril ThT = qHTS for Inhibitors of Tau Fibril Formation, Thioflavin T Binding; Potency, µM (top dose mostly 57.4 µM), inactives show top-dose activity, negative = inhibition, actives largely listed as inhibitors; 270,000 compounds, 2.1% hits; recombinant tau K18 P301L (four-repeat tau fragment), heparin-induced fibrillization, ThT fluorescence; Microtubule-associated protein tau (Homo sapiens), P10636; also: nearly all actives have a fitted effect of over 55% in size
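Heparin-induced (20 uM) aggregation of recombinant human K18 P301L tau, 15 uM unlabeled with 0.24 uM labeled, pH 7 acetate buffer, 6 hr at 37 C with compound. Fibrils quantified by 30 uM ThT fluorescence after 1 hr ambient incubation.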
* hit, by the source's call; ? = inconclusive; . = not tested or not shown; ! = repeats disagree; [ ] = remark or other dose. The list is not random: actives were taken first. Their share in the collection is about 3.4%. Unless noted, calls follow the shape of the dose curve; as a rule, active = well fitted curve in the direction sought with a large enough effect; inconclusive = small, poorly fitted or top-dose-only effect, or another doubt; inactive = no such curve, though single readings can be large; an effect the other way counts as inactive or inconclusive. Unless noted, % is scaled to controls: 0 for no effect and ±100 for the full control effect; potency is read from the fitted curve at half-maximal effect.

SMILES	Tau fibril FP	JMJD2E inh	GoLoco inh red	Tau fluor counter	Tau fibril ThT
Cc1[nH]nc(-c2ccc(OCc3cnn(-c4ccccc4)c3)cc2O)c1Oc1ccc(F)cc1	?	?	27.4%	?	3.1%
CCOc1cc(-c2nc(-c3ccccc3)c(-c3cc([N+](=O)[O-])ccc3C)[nH]2)ccc1O	13.3%	-1.8%	-14.7%	11.2µM*[quencher]	?
Cc1cccc(C(=O)Nc2sc(-c3ccccc3)cc2C(=O)O)c1	14.1%	?	3.0%	?	14.1µM*
Cc1cccc(N=C2NN=C(c3ccc4c(c3)OCCO4)CS2)c1	-11.9%	-4.1%	3.7%	?	11.2µM*
COc1ccc(N2CC(NC(=O)C3CCCC3)CC2=O)cc1OC (stereo not drawn)	-7.5%	.	.	-0.9%	-2.9%
CSc1nnc(-c2ccco2)c(-c2ccco2)n1	?	?	-36.3%	?	12.6µM*
Cc1ccc(O)c(-c2ccnc3cc(-c4ccc(Cl)cc4)nn23)c1	31.6µM*	.	.	?	4.6%
c1ccc(Nc2cccc(Nc3ccccc3)c2)cc1	-1.2%	-16.6%	7.4%	11.2µM*[quencher]	?
CC(C)c1ccc(NC(=O)c2cc3c(=O)[nH]c4ccccc4c3n2C)cc1	?	.	.	-23.2%	10.7%
Cc1cc(C)c(NC(=O)COCc2cc(-c3cccs3)on2)c(C)c1	-6.1%	.	.	-14.2%	-11.1%
CCC1c2ccc(C)n2CCN1C(=O)Nc1ccccc1C(=O)OC (stereo not drawn)	?	?	-15.4%	-12.9%	?
O=C(O)c1ccccn1	.	.	3.2%	.	.
CNC(=O)c1c(NC(=O)C(C)C)sc2c1CCC2	6.9%	-11.7%	-18.1%	-20.1%	.
CN1CCN(C2=C(Cl)C(=O)N(c3cccc(Cl)c3)C2=O)CC1	?	-3.4%	7.9%	?	22.4µM*
COc1ccccc1C(=O)Oc1c(Sc2ccccc2)c(C)nn1C(C)(C)C	2.9%	.	.	-19.5%	?
Cc1ccc(S(=O)(=O)N2CCc3nc(COc4ccccc4)c4c(c3C2)CO[C@@H](C)C4)cc1	-2.0%[11.6 µM]	2.1%[11.4 µM]	6.6%[14.2 µM]	-15.2%[11.6 µM]	-13.0%[11.5 µM]
COc1ccc2nc(N3CCCCC3)c(/C=C3\SC(=S)NC3=O)cc2c1	-2.6%	1.4%	49.2%	?	14.1µM*
CCc1ccc2c(c1)C(=O)C(=O)N2CC(=O)Nc1ccc(NC(=O)c2ccccn2)cc1	-3.6%	2.2%	7.8%	?	14.1µM*
CCN(C(=O)c1nn(C)c2c1CSc1ccccc1-2)c1cccc(C)c1	-5.6%	.	.	-5.1%	-0.2%
COc1ccc(CN2CCC(N(CCc3ccccc3)Cc3ccccc3)CC2)c(OC)c1	-12.3%	28.2µM*	-3.8%	-12.0%	-10.9%
S=C(NCc1ccncc1)Nc1cccc(Cl)c1	-3.9%	5.7%	-1.4%	7.0%	7.2%
Cc1cccc(NC(=O)C(=O)NCC(c2cccnc2)N2CCc3ccccc3C2)c1C (stereo not drawn)	-2.2%	.	.	-25.9%	?
N/C(=C\C(=O)c1cc(Cl)ccc1O)C(Cl)(Cl)Cl	?	-1.6%	6.9%	-24.7%	17.8µM*
COc1cc(CNc2ncnc3c2[nH]c2ccc(C)cc23)cc(OC)c1	14.5%	?	-5.8%	15.8µM*[quencher]	13.1%
Cc1ccc(NC(=O)CN2C(=O)COc3ccc(S(=O)(=O)N4CCCCCC4)cc32)cc1Cl	-19.2%	.	.	?	-5.8%
SMILES	Tau fibril FP	JMJD2E inh	GoLoco inh red	Tau fluor counter	Tau fibril ThT
C[n+]1ccccc1N1CCN(c2ccccc2Cl)CC1	-4.1%	?	12.6µM*	2.5%	9.9%
COCCCNC(=O)c1ccc(-n2c(-c3ccccc3)cc3c2CCC(C)C3)cc1 (stereo not drawn)	12.6µM*	.	.	-23.0%	14.9%
CCOc1cc(CNc2ccc(N(C)C)cc2)cc(Br)c1OCC(=O)NC(C)(C)C	15.8µM*	?	-13.5%	?	7.94µM*
Cc1cccc(N=N/C(=C\O)C(=O)c2cccs2)c1	-7.0%	-2.2%	9.2%	-17.2%	28.2µM*
N#C/C(=C/c1ccc(N2CCOCC2)o1)c1nc2ccccc2[nH]1	-5.4%	?	314.8%	?	7.94µM*
COc1cc(OC)c(NC(=S)Nc2cc(Cl)cc(Cl)c2)cc1Cl	2.6%	-0.7%	-3.2%	25.1µM*[quencher]	?
